Pf growth 96h: inhibits malaria parasite growth, 96 h; 320,000 tested, 6.9% active; Potency, µM (top dose mostly 28.7 µM), without a hit: top-dose activity change, negative = inhibition, most hits filed as inhibitors; P. falciparum luciferase reporter growth, 96 h; also: potency is read from the fitted curve at half-maximal effect; % is scaled to controls: 0 for no effect and ±100 for the full control effect
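P. falciparum expressing integrated firefly luciferase grown in erythrocytes (2% hematocrit, 0.05% parasitemia final) with compounds for 96 hours at 37 C, 5% CO2. Growth inhibition read as loss of luminescence after adding luciferase detection reagent.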
Pf growth 48h: P. falciparum growth inhibition at 48 hours (one generation); P. falciparum luciferase growth in erythrocytes, 48 h; Potency, µM (titrated, usually from 28.7 µM), without a hit: at the top dose activity change, negative = inhibition, hits mostly inhibitors; AID 504832; 310,000 tested, 5.9% active; also: potency is read from the fitted curve at half-maximal effect; % is scaled to controls: 0 for no effect and ±100 for the full control effect
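Cell-based growth assay: transgenic P. falciparum expressing firefly luciferase, cultured in red cells within RPMI 1640 containing 0.5% w/v Albumax, 24 mM bicarbonate and gentamycin. A drop in luciferase activity indicates inhibition.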
Shiga toxin inh: Shiga toxin inhibition; Vero cells, Shiga toxin protein synthesis inhibition reporter; inhibition, % at 38.7 µM; 290,000 tested, 9.2% active; in the data active = inhibition mostly above about 28%, no sharp cut-off; inactive = mostly below about 43%; also: 0% is about no effect
Cycloheximide cs: counter-screen for Shiga toxin inhibitors: cycloheximide protein synthesis inhibition; cell reporter, cycloheximide protein synthesis inhibition counterscreen; max response, %; 300,000 tested, 12% active; AID 2314; in the data active = max response mostly above about 13%, no sharp cut-off; inactive = mostly below about 14%; also: read at 38.3 µM for the half of the compounds with a filed dose; 0% is about no effect
LmPK inhibitor: LmPK (Leishmania mexicana) enzyme inhibition. Q27686. Potency, µM (titrated, usually from 57.5 µM), inactives show at the top dose activity change, negative = inhibition, most hits filed as inhibitors. AID 1721. 290,000 tested, 0.37% active. purified LmPK, Kinase-Glo ATP luminescence, 1 h; also: potency is read from the fitted curve at half-maximal effect; % is scaled to controls: 0 for no effect and ±100 for the full control effect
Target sequence (Q27686 whole entry, looked up): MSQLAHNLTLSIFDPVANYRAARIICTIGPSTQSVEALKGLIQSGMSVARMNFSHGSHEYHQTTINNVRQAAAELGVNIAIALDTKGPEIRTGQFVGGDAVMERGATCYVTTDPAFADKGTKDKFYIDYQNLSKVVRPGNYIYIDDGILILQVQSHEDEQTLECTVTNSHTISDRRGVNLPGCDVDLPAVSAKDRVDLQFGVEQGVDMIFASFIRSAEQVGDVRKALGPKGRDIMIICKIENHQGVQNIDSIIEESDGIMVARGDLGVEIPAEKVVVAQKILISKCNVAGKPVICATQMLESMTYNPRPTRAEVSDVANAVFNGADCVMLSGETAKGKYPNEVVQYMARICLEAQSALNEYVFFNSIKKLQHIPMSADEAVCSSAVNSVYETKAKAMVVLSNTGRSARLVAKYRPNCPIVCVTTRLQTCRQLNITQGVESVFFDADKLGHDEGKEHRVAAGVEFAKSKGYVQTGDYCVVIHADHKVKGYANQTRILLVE
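Purified LmPK (0.1 nM) with 0.5 mM PEP and 0.1 mM ADP in imidazole buffer pH 7.2 with MgCl2/KCl, 1 h at room temperature. ATP formed was read by luciferase luminescence and normalized to no-enzyme and uninhibited controls.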
Active calls of the source: *; i = inactive; ? = inconclusive; nt = not tested or not shown; [ ] = remark or other dose. This is a sample that favours compounds with a hit; in the whole collection about 22% have one here. Unless noted, calls follow the shape of the dose curve; as a rule, active = well fitted inhibition curve with a large enough effect; inconclusive = small, poorly fitted or top-dose-only effect, or another doubt; inactive = no such curve, though single readings can be large or run the other way.

SMILES	Pf growth 96h	Pf growth 48h	Shiga toxin inh	Cycloheximide cs	LmPK inhibitor
CCC(C)/C(C)=N/NC(=O)CSc1nc2ccccc2[nH]1 (configuration not stated)	7%	0%	67*	16	-2%
Cc1ccccc1NC(=O)Cc1nc(COC(=O)c2ccc(O)cc2O)cs1	?	-10%	-3	4	-3%
CCOC(=O)c1[nH]c(C)c(C(=O)Nc2ccc(C)c(Cl)c2)c1C	-13%	40%	8	9.0*	5%
CCCCCN=C(C)c1c(O)c2ccccc2oc1=O	?	1%	65*	42*	2%
O=C(NCCCN1CCC(Cc2ccccc2)CC1)c1ccc2nc(N3CCOCC3)sc2c1	?	10µM*	-3	-1	3%
COc1ccccc1NC(=S)N(Cc1ccccc1)Cc1cccs1	13µM*	20%	-3	13	-3%
O=C(O)/C=C\c1ccc(Cn2ccnc2)cc1	?	2%[12.8 µM]	nt	nt	nt
Cc1ccc(S(=O)(=O)NCC(=O)NCC2COc3ccccc3O2)cc1C (configuration not stated)	?	-6%	nt	nt	nt
COc1cccc2c1Oc1ncccc1N(C(=O)CCC(=O)NCc1ccccc1)C2	-3%	?	-4	6	3%
NN(Cc1ccccc1)C(=S)Nc1ccc(Cl)c(Cl)c1	26%	12%	41	1	-6%
O=C(CN(CCc1ccccc1)Cc1ccccc1)Oc1ccccc1P(=O)(O)O	?	27%	-6	-1	-4%
COc1ccc(C(=O)N2CCC(c3ccccc3)CC2)c(OC)c1OC	26%	-1%	10	-6	-14%
OCCNc1nc(NCc2ccccc2)c2ccccc2n1	12µM*	?	-5	-1	-5%
CC1=C(/C=C/C(=O)O)C(C)(C)CCC1	nt	-8%	4	-3	-1%
Cc1csc(NC(=O)c2ccc3ccccc3n2)n1	131%	nt	98*	42*	-10%
O=C(CCn1c(=O)oc2ccccc21)N1CCOCC1	?	4%	-4	-5	5%
COc1ccc(CC(=O)NNC2=Nc3cccc4cccc2c34)cc1	27%	-1%	14	-1	11%
O=C(COc1ccccc1Cl)Nc1ccc(S(=O)(=O)N2CCOCC2)cc1	-1%	?	-9	-4	3%
COc1ccc(CNS(=O)(=O)c2cc3c4c(c2)C(C)C(=O)N4CCC3)cc1 (configuration not stated)	-2%	9%	-12	-3	2%
CC1CC(C)CN(S(=O)(=O)CCNC(=O)c2ccc3c(c2)OCO3)C1 (configuration not stated)	10%	5%	nt	nt	nt
O=C1CCC(CCC(=O)N2CCCC(C(=O)c3cccc(C(F)(F)F)c3)C2)=NN1 (configuration not stated)	13%	47%	15	11*	1%
COc1ccc(CN(CC(=O)NCc2ccc(F)cc2)C(=O)CCC(=O)Nc2cc(C)ccn2)cc1	-1%	-1%	-12	-4	2%
CCc1cc(-c2n[nH]c(C)c2Oc2ccc(C(C)C)cc2)c(O)cc1O	?	nt	-5	-3	3%
Cn1c(SCC(=O)Nc2nccs2)nnc1C12CC3CC(CC(C3)C1)C2	9%	0%	37	27*	-1%
CCOCc1nnc(NC(=O)C2CC(=O)N(CCc3ccc(F)cc3)C2)s1 (configuration not stated)	-7%	12%	-7	-3	-7%
SMILES	Pf growth 96h	Pf growth 48h	Shiga toxin inh	Cycloheximide cs	LmPK inhibitor
CCOC(=O)c1[nH]c(C)c(CC(C)C)c1C	-30%	7%	28	20*	-1%
CC1(C)Oc2ccc(C(=O)N/N=C/c3ccc(O)cc3)cc2NC1=O	28%	26%	-5	-3	-4%
O=C(/C=C/c1ccco1)c1cccnc1	?	nt	-4	5	-2%
Cc1ccc(NC(=O)c2ccc(Cl)c(S(=O)(=O)N3CCCCC3)c2)nc1	10µM*	9.3µM*	nt	nt	nt
COc1ccc(CN(CC(=O)NCc2ccccc2)C(=O)CCC(=O)Nc2ccccn2)cc1	-19%	2%	-14	-5	-4%
CCc1nnc(NC(=O)c2ccc(Cl)c(S(=O)(=O)N3CCc4ccccc4C3)c2)s1	-5%	-6%	4	-3	4%
CCN(CC)c1ccc2cc(-c3nnc(-c4ccccc4)o3)c(=O)oc2c1	-29%	24%	70*	35*	7%
COc1ccc(CNC(=O)CCS(=O)(=O)c2ccc(Br)cc2)cc1	4.7µM*	41%	12	3	5%
CCN(CC)c1nc(Nc2ccc(Cl)cc2)nc(OCC#N)n1	nt	-18%	3	8	0%
CCOC(=O)c1[nH]c(C)c(C(=O)C(C)C)c1C	68%	nt	17	17*	12%
CC(C)CCOc1ccc(C2CC(=O)N(C)C2=O)cc1 (configuration not stated)	2%	-3%	33	21*	-2%
CNC(=S)SCCOc1ccccc1	4%	18%	101*	21*	-4%
CN(C)S(=O)(=O)c1ccc(NC(=O)Cn2c(-c3ccccc3)noc2=O)cc1	4.7µM*	nt	-7	1	8%
IC(I)I	-10%	-8%	nt	nt	nt
Cc1cccc2nc(CSCc3ccco3)cn12	i	64%	82*	31*	-18%
O=C(c1ncc[nH]1)c1ccccc1C(=O)N1CCOCC1	20%	13%	-17	-6	-2%
Cn1nc(-c2ccccc2)cc1NC(=O)c1ccccc1	37%	43%	19	12*	3%
COC(=O)c1ccc2c(=O)[nH]c(CSc3nc(C)cs3)nc2c1	27%	75%	67*	28*	-21%
COc1cc(/C=C/C(=O)c2ccc(O)cc2)ccc1OCC#N	?	13µM*	85*	71*	5%

Bioassay records (PubChem BioAssay)
